Laboratory results taken from PubChem BioAssay (EPA / NIEHS).
Calls of active or inactive are those of the source. Rule for the calls: active = hit-call score of the fitted dose curve at least 0.9, where 1 is the maximum; inactive = score below 0.9.

Each compound was assayed on Plasminogen activator inhibitor-1 (PAI1), SERPINE1 (gene 5054) (assay: BSK_hDFCGF_PAI1: BioMAP Diversity Plus: hDFCGF Assay for Plasminogen activator inhibitor-1 (PAI1) Biomarker Activity (AID 2283066)). Details: primary human foreskin fibroblasts; actives raise or lower the signal.
Experimental: BSK_hDFCGF is a cell-based, multiplexed-readout assay that uses foreskin fibroblast, a human skin primary cell, with measurements taken at 24 hours after chemical dosing in a 96-well plate.BSK_hDFCGF_PAI1 is an assay component measured in the BSK_hDFCGF assay. It measures PAI-1 antibody related to regulation of gene expression using ELISA technology.Data from the assay component BSK_hDFCGF_PAI1 was analyzed into 1 assay endpoint. This assay endpoint, BSK_hDFCGF_PAI1, was analyzed with bidirectional fitting relative to DMSO as the negative control and baseline of activity. Using a type of binding reporter, gain or loss-of-signal activity can be used to understand changes in the signaling as they relate to the gene SERPINE1. Furthermore, this assay endpoint can be referred to as a primary readout, because this assay has produced multiple assay endpoints where this one serves a signaling function. To generalize the intended target to other relatable targets, this assay endpoint is annotated to the cytokine intended target family, where the subfamily is plasmogen activator inhibitor.
The levels of cell surface (or secreted, indicated by the prefix "s") biomarker endpoints were measured by ELISA. Overt cytotoxicity to cells in confluent adherent cultures (all systems other than the BT system) was assessed by measuring total protein levels using sulforhodamine B (SRB) staining in parallel cultures at the time of biomarker measurements, indicated as SRB endpoints. For proliferation assays for adherent cell types, individual cell types are cultured at sub-confluence and relative cell numbers quantified by SRB staining at time points optimized for each system (48 h: 3C and CASM3C systems; 72 h: BT and HDF3CGF systems; 96 h: SAg system). SRB was performed by staining cells with 0.1% SRB after fixation with 10% TCA and reading wells at 560 nm.Viability and proliferation of PBMC (T cells) was quantified by Alamar Blue reduction for the SAg and BT systems. For PBMC viability (referred to as PBMC Cytotoxicity within the assay endpoint names), cells were plated (75,000/well in a 96-well plate) and then chemical samples added for 1 h before addition of activators, SEB and TSST-1 (20 ng/mL final concentration each). Cells were incubated for 90 h. Then, Alamar Blue (20 uL/well) (Invitrogen, Cat DAL1100) was added for 6 h, and the plates were read with a fluorescence microplate reader at 546/580 nm (excitation/emission). For PBMC proliferation, cells were plated and activated as above but incubated for only 16 h prior to addition of Alamar Blue. Plates were read after 6 h.
With `O=C=NCCCCCCN=C=O` the outcome was “inactive”. In the case of `Cc1cccc2ccccc12`, the outcome is reported as “inactive”. In the case of `CC/C(=C(/CC)c1ccc(O)cc1)c1ccc(O)cc1`, the AC50 is reported as 20 µM (active). With `CCN(Cc1cccc(S(=O)(=O)O)c1)c1ccc(C(=C2C=CC(=[N+](CC)Cc3cccc(S(=O)(=O)O)c3)C=C2)c2ccccc2S(=O)(=O)[O-])cc1` the outcome was “inactive”. For `CCCCCCCCCC(=O)O`, the outcome was “inactive”. With `CCCCCCCCOC(=O)c1cc(O)c(O)c(O)c1` the AC50 was 15.2 µM (active). For `NC(=O)c1nc(-c2cccc(-c3cc(F)ccc3OCC(F)(F)C(F)(F)F)c2)n[nH]1`, the AC50 was 32.8 µM (active). In the case of `COc1cc(C(=O)NC2CCN(C)CC2)ccc1Nc1ncc2c(n1)N(C1CCCC1)CC(F)(F)C(=O)N2C`, the AC50 is reported as 12.2 µM (active). For `CN(C[C@@H](CC[N+]12CCC(C3CCCCC3)(CC1)CC2)c1ccc(Cl)c(Cl)c1)C(=O)c1cc(C(F)(F)F)cc(C(F)(F)F)c1`, the AC50 was 5.56 µM (active). `CC1(C)NC(=O)N(c2ccc([N+](=O)[O-])c(C(F)(F)F)c2)C1=O` was tested, and the outcome was “inactive”. With `CCCCCCCCN(C)CCCCCCCC` the outcome was “inactive”. With `CC1=CC(=O)/C(=C(/C)O)C(=O)O1` the outcome was “inactive”. For `CCN(CC)C(=O)c1cc(S(=O)(=O)Cc2ccccc2)c(N2CCC(c3ccccc3)CC2)cc1N(CC)CCN(C)C`, the AC50 was 4.69 µM (active). With `Cc1cc2c(cc1C(F)(F)F)N(C(=O)Nc1ccc(Oc3cccnc3C)nc1)CC2` the outcome was “inactive”. With `CC[C@H](NC(=O)c1cc(F)ccc1NS(=O)(=O)c1cccc2cccnc12)c1ccccc1` the outcome was “inactive”. In the case of `CCOC(=O)O[C@H](C)OC(=O)c1ccc2c(c1)cc(C(=O)NC1CCN(C(C)C)CC1)n2Cc1cc(-c2ccc(Cl)s2)on1`, the AC50 is reported as 3.81 µM (active). With `O=c1ccc2ccccc2o1` the outcome was “inactive”. With `O=c1c(-c2ccc(O)cc2)coc2cc(O)cc(O)c12` the AC50 was 20 µM (active). `CCN(Cc1cccnc1)C(=O)c1cccc(Cl)c1[C@]1(C)C(=O)N(Cc2ccc(OC)cc2OC)c2ccc(Cl)cc21` was tested, and the AC50 was 9.31 µM (active). In the case of `O=C(O)c1ccccc1C(=O)OCc1ccccc1`, the outcome is reported as “inactive”. With `O=C(O)c1ccccc1-n1cc(C(=O)O)c(=O)c2cc(Nc3c(F)cc(F)cc3Cl)c(Cl)cc21` the outcome was “inactive”. In the case of `Clc1cc(Cl)c2c(c1)N=C1CCCCCN1C2`, the outcome is reported as “inactive”. With `Cc1occc1C(=O)Nc1ccc(C(=O)N2CCC(F)(F)/C(=C\C(=O)N3CCC(N4CCCCC4)CC3)c3ccccc32)cc1` the outcome was “inactive”. `O=C(OCCCCCCOC(=O)c1ccccc1)c1ccccc1` was tested, and the outcome was “inactive”. With `Cc1cc(F)ccc1-c1cc(N2CC[C@@H](O)[C@H]2CO)ncc1N(C)C(=O)C(C)(C)c1cc(C(F)(F)F)cc(C(F)(F)F)c1` the AC50 was 11.3 µM (active). With `O=C(O)Cn1c(=O)n(Cc2ccc(Br)cc2F)c(=O)c2ccc(Cl)cc21` the outcome was “inactive”. `O=CCCCC=O` was tested, and the AC50 was 34 µM (active). `CN1C(=O)CC[C@H]1c1cccnc1` was tested, and the outcome was “inactive”. In the case of `OCCO`, the outcome is reported as “inactive”. For `CN(C)c1ccc(C(=C2C=CC(=[N+](C)C)C=C2)c2ccc(N(C)C)cc2)cc1`, the AC50 was 1.54 µM (active). In the case of `CCCCCCCCCCCO`, the outcome is reported as “inactive”. In the case of `c1ccc(C[n+]2cccc3ccccc32)cc1`, the outcome is reported as “inactive”. In the case of `c1ccc2ccccc2c1`, the outcome is reported as “inactive”. For `Clc1ccccc1C(c1ccccc1)(c1ccccc1)n1ccnc1`, the AC50 was 5.57 µM (active). `Cc1ccc(C(C)C)cc1` was tested, and the outcome was “inactive”. In the case of `OC12N=C(c3ccccc3)SC1Cc1cc(Cl)ccc12` (stereo not given), the outcome is reported as “inactive”. `COCC(C)OCC(C)OCC(C)O` (stereo not given) was tested, and the outcome was “inactive”. With `CC(O)CC(C)(C)O` (stereo not given) the outcome was “inactive”. `CCCCCCCCCCCCO` was tested, and the AC50 was 29.7 µM (active). In the case of `O=C(Nc1ccc(Cl)cc1)Nc1ccc(Cl)c(Cl)c1`, the AC50 is reported as 0.7 µM (active).
